# Structures can show the parent of a compound that is named as a salt.
# Tested on: HeLa
# Experiment: nuclear count per well, robust Z-score vs DMSO; higher = more cells (less toxicity)
# Conditions: 10 µM; 6 h
# 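Also: Hoechst-stained nuclei counted by automated confocal imaging of four fields per well in 384-well plates, with the robust Z-score based on the per-plate DMSO median and robust SD.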
row,SMILES,nuclear count per well
1,CC1(C)S[C@@H]2[C@H](NC(=O)Cc3ccccc3)C(=O)N2[C@H]1C(=O)O [Penicillin G Potassium (Benzylpenicillin)],1.08
2,CN(CCOc1ccc(CC2SC(=O)NC2=O)cc1)c1ccccn1 (stereo not given) [Rosiglitazone],1.01
3,Cn1cc(-c2ccc3c(c2)CCN3C(=O)Cc2cccc(C(F)(F)F)c2)c2c(N)ncnc21,-0.304
4,C[C@H](CCC(=O)O)[C@H]1CC[C@H]2[C@@H]3[C@@H](O)C[C@@H]4C[C@H](O)CC[C@]4(C)[C@H]3CC[C@]12C [Ursodiol],0.11
5,Cc1ccc(C(=O)c2cc(O)c(O)c([N+](=O)[O-])c2)cc1 [Tolcapone],-0.498
6,O=C(O)[C@H]1/C(=C/CO)O[C@@H]2CC(=O)N21 [Clavulanate Potassium],1.69
7,N=C(N)c1ccc(OCCCCCOc2ccc(C(=N)N)cc2)cc1 [Pentamidine Isethionate],-0.511
8,Cn1ccnc1S [Methimazole],-0.461
9,O=C1Nc2ccc(Cl)cc2[C@@](C#CC2CC2)(C(F)(F)F)O1 [Efavirenz],0.00509
10,N#CC(C#N)=C(N)/C(C#N)=C/c1ccc(O)cc1,-0.33
11,"CCCCCCCCC#CCC#CCC#CCCCC(=O)O [5,8,11-Eicosatriynoic acid]",0.469
12,CC(=O)CC(c1ccc([N+](=O)[O-])cc1)c1c(O)c2ccccc2oc1=O (stereo not given) [Acenocoumarol],-0.255
13,CC[C@H]1OC(=O)[C@H](C)C(=O)[C@H](C)[C@@H](O[C@@H]2O[C@H](C)C[C@H](N(C)C)[C@H]2O)[C@](C)(OC)C[C@@H](C)C(=O)[C@H](C)[C@H]2N(CCCCn3cnc(-c4cccnc4)c3)C(=O)O[C@]12C [Telithromycin],-1.11
14,CO[C@H]1O[C@@H]2O[C@@]3(C)CC[C@H]4[C@H](C)CC[C@@H]([C@H]1C)[C@@]24OO3 [Artemether],-0.294
15,CC1(C)O[C@@H]2[C@@H](CO[C@@]3(COS(N)(=O)=O)OC(C)(C)O[C@@H]23)O1 [Topiramate],0.72
16,CC[C@@H]1/C=C(\C)C[C@H](C)C[C@H](OC)[C@H]2O[C@@](O)(C(=O)C(=O)N3CCCC[C@H]3C(=O)O[C@H](/C(C)=C/[C@@H]3CC[C@H](Cl)[C@H](OC)C3)[C@H](C)[C@@H](O)CC1=O)[C@H](C)C[C@@H]2OC [Pimecrolimus],0.66
17,COc1cc2nc(N3CCN(C(=O)c4ccco4)CC3)nc(N)c2cc1OC [Prazocin],0.533
18,CCCC[C@@H](C=O)NC(=O)[C@H](CC(C)C)NC(=O)[C@H](CC(C)C)NC(C)=O [Calpain Inhibitor I],-2.07
19,COc1cc([C@@H]2c3cc4c(cc3[C@@H](O[C@@H]3O[C@@H]5CO[C@@H](C)O[C@H]5[C@H](O)[C@H]3O)[C@H]3COC(=O)[C@H]23)OCO4)cc(OC)c1O [Etoposide],-1.67
20,C[C@]12CC[C@@H]3c4ccc(O)cc4CC[C@H]3[C@@H]1CC[C@@H]2O,1.38
21,O=C1CN2Cc3c(ccc(Cl)c3Cl)N=C2N1 [Anagrelide],0.771
22,CC1COc2c(N3CCN(C)CC3)c(F)cc3c(=O)c(C(=O)O)cn1c23 (stereo not given) [Ofloxacin],-0.567
23,Cc1ccccc1C(OCCN(C)C)c1ccccc1 (stereo not given) [Orphenadrine Citrate],-1.31
24,CNCCCN1c2ccccc2CCc2ccc(Cl)cc21,-0.443
25,CC1=C(CC(=O)O)c2cc(F)ccc2/C1=C\c1ccc([S+](C)[O-])cc1 (stereo not given) [Sulindac],-0.07
